NS1 function inh: influenza NS1 inhibition | Potency, µM (top dose mostly 46.1 µM), for the others: at the highest dose activity, positive = more growth | actives 0.4% (n = 270,000) | AID 2326; calls by dose curve; further: potency means the concentration at half of the fitted maximal effect; actives are rising curves; nearly all actives have a fitted effect of over 50% in size
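In this qHTS, NS1 from influenza A is expressed in budding yeast, where it slows growth. Cells are switched from glucose to 2% galactose medium (pH 6.0, -URA), treated with compound, and growth recovery is read at OD600.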
SARS PLP yeast: inhibitors of SARS-CoV papain-like protease in yeast. S. cerevisiae expressing SARS-CoV PLpro, growth rescue. Potency, µM (doses to about 32.9 µM), for inactives: at the top dose activity, positive = growth rescue, actives largely listed as activators. actives 0.19% (n = 330,000); calls by dose curve; further: potency means the concentration at half of the fitted maximal effect; 0% is about no effect; nearly all actives have a fitted effect of over 55% in size
Shiga inhibitor: inhibitors of Shiga toxin in Vero cells; Vero cells, Shiga toxin protein synthesis inhibition reporter; inhibition, % at 38.7 µM; actives 9.2% (n = 290,000); AID 2315; in the data active means inhibition mostly above about 28%, no sharp cut-off; inactive means mostly below about 43%; further: 0% is about no effect
Pf growth 48h: inhibits P. falciparum growth in the first generation, 48 h | P. falciparum luciferase growth in erythrocytes, 48 h | Potency, µM (top dose mostly 28.7 µM), inactives show at the top dose activity change, negative = inhibition, usual class: inhibitors | actives 5.9% (n = 310,000); further: potency means the concentration at half of the fitted maximal effect; on the % scale 0 is the no-effect control and ±100 the full control effect
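Compounds are pin-transferred into medium, infected erythrocytes (2% hematocrit, 0.1% parasitemia final) are added, and plates sit one parasite generation at 37 C in 5% CO2. Detection reagent is then added and luminescence measured.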
Pf growth 96h: inhibits malaria parasite growth, 96 h; P. falciparum luciferase reporter growth, 96 h; Potency, µM (doses to about 28.7 µM), for the others: at the top dose activity change, negative = inhibition, hits mostly inhibitors; actives 6.9% (n = 320,000); further: potency means the concentration at half of the fitted maximal effect; on the % scale 0 is the no-effect control and ±100 the full control effect
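Readout is luminescence from an integrated firefly luciferase in P. falciparum. Red cells, 2% hematocrit and 0.05% parasitemia final, were cultured with compound through two parasite generations (96 hours) at 37 C, 5% CO2.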
Cycloheximide cs: affects cycloheximide protein synthesis inhibition readout, counter-screen; actives 12% (n = 300,000); max response, %; cell reporter, cycloheximide protein synthesis inhibition counterscreen; AID 2314; in the data active means max response mostly above about 13%, no sharp cut-off; inactive means mostly below about 14%; further: read at 38.3 µM for the half of the compounds with a filed dose; 0% is about no effect
Active calls of the source: *; i = inactive; u = inconclusive; x = no result shown. Most compounds without a hit are left out; they make up all but 21% or so of the library. Unless noted, the call rests on the fitted dose curve; in most records, active means well fitted inhibition curve with a large enough effect; inconclusive means small, poorly fitted or top-dose-only effect, or another doubt; inactive means no such curve, though single readings can be large or run the other way.

SMILES | NS1 function inh | SARS PLP yeast | Shiga inhibitor | Pf growth 48h | Pf growth 96h | Cycloheximide cs
Cc1ccc(NC(=O)NC(=O)CSc2nnc(-c3ccc(Cl)cc3Cl)n2N)c(C)c1 | -6.3% | 0.5% | 179.1* | 25.7% | i | 63.8*
Cc1ccc(NNC(=O)C(O)(c2cccc(C(F)(F)F)c2)c2cccc(C(F)(F)F)c2)cc1 | -24.4% | -65.7% | -12.6 | 13.1µM* | u | -4.5
Cc1c(NC(=S)SCc2ccccc2)c(=O)n(-c2ccccc2)n1C | x | 2.7% | 8.2 | 27.9% | 1.7% | 0.1
COc1cn(-c2ccccc2)nc1C(=O)Nc1ccccc1 | -41.5% | -8.8% | 81.7* | -15.7% | 9.1% | 46.9*
Cc1[nH]n(-c2cccc(Cl)c2)c(=O)c1C=NCc1ccco1 | -6.3% | -1.0% | 107.0* | 140.7% | -3.6% | 42.8*
Cc1[nH]n(-c2cccc(Cl)c2)c(=O)c1C=NCC(C)C | x | -11.2% | 95.5* | 250.3% | 184.4% | 42.8*
O=C(Nc1cccc([N+](=O)[O-])c1)c1ccn[nH]1 | x | -8.6% | 76.4* | 246.9% | u | 59.6*
FC(F)(F)c1nc2ccccc2[nH]1 | 1.0% | -0.1% | -5.3 | 56.1% | 58.9% | 0.6
C#CC[N+](C)(C)CC#Cc1ccc(Cl)cc1 | -3.3% | -17.6% | -6.0 | 1.65µM* | u | -5.8
Cc1onc(-c2c(Cl)cccc2Cl)c1CO/N=C(\C#N)c1c(Cl)cccc1Cl | -0.8% | -1.7% | 3.3 | 14.7µM* | u | 10.0
CC(=O)NCCN1C(=O)C2C3c4ccccc4C(c4ccccc43)C2C1=O (stereo unspecified) | 2.5% | -1.8% | -7.4 | x | u | -2.3
O=C(O)CCn1c(SCc2ccccc2)nc2ccccc21 | -5.1% | 2.5% | 22.9* | 33.6% | 14.7% | 8.8
O=C(Nc1ccccc1)O[C@@H]1C[C@H]2CCC(=O)N3CC[C@@H](C1)[C@@H]23 | -29.7% | -9.8% | 38.2* | 107.6% | 68.2% | 31.1*
S=c1nc(NCc2ccc3c(c2)OCO3)c2ccccc2[nH]1 | 2.8% | -2.4% | 0.5 | 30.0% | u | 13.2
Cc1cc2nn(-c3ccc(Cl)cc3)nc2cc1N | 9.1% | 5.0% | 113.4* | 94.9% | 430.9% | 50.5*
O=C(CCN1C(=O)[C@@H]2Cc3ccccc3CN2C1=O)NCc1ccc(Cl)cc1 | 11.9% | 5.4% | -4.4 | 7.1% | u | -2.3
COC(=O)C1=C(c2cccc(C#N)c2)C[C@@H]2CC[C@H]1N2C(=O)NCc1ccc(F)cc1 | x | -6.2% | x | u | -8.4% | x
COc1cc(C2C3=C(CC(C)(C)CC3=O)N(C)C3=C2C(=O)CC(C)(C)C3)ccc1O | u | x | -7.6 | 11.2% | 0.0% | -0.8
O=C(Nc1cccc(F)c1)c1ccc(CSc2ccccc2)o1 | -65.0% | -64.7% | 95.3* | 35.3% | 101.7% | 55.2*
COC(=O)C1=C(c2ccc(F)cc2OCc2ccccc2)C[C@@H]2CC[C@H]1N2C(=O)NCc1cc(C)oc1C(F)(F)F | x | -2.1% | x | x | x | x
Cc1ccc(C(C(=O)NC2CCCCC2)N(Cc2ccco2)C(=O)Cn2cnc3ccccc32)cc1 (stereo unspecified) | 6.6% | -7.3% | 0.6 | 11.7µM* | -7.8% | 7.3
CC[N+](CC)(CC#CCO)CC#Cc1ccccc1 | x | -1.0% | 26.9 | u | 10.4µM* | -5.6
CCCN(C(=O)COC(=O)CCOc1ccc(C)cc1)c1c(N)n(Cc2ccccc2)c(=O)[nH]c1=O | x | -4.4% | x | 0.0% | 7.9% | x
COC(=O)c1cc(S(=O)(=O)N2CCN(c3ccc([N+](=O)[O-])cc3)CC2)c[nH]1 | 19.5% | 2.7% | 1.4 | -19.2% | -7.6% | -1.5
Cc1cc(C)c(C(=O)N2CCCC(CNS(=O)(=O)N(C)C)C2)o1 (stereo unspecified) | u | -4.0% | 16.4 | 23.9% | u | 11.3
CCOc1ccc(C(=S)N2CCCC2)cc1OC | 9.2% | 1.0% | -5.2 | -2.5% | -17.3% | -5.5
